These entries were drawn from the full list.
aSyn 5UTR act: Activators working through SNCA 5'UTR binding (MLPCN). AID 1814. alpha-synuclein 5'UTR reporter, activators screen. 300,000 tested, 7.1% active. activity score, % (tested at 7.5 µM), hits read low; in the data active means activity score below about -60%
* marks the source's active call; other numbers are inactive results.

Screening CCN(Cc1ccccc1)C(=O)CCCOc1ccccc1 returned aSyn 5UTR act -91*.
Screening O=C(CSc1nnc(-c2ccccc2F)o1)N1CCCC1 returned aSyn 5UTR act -76*.
NS(=O)(=O)c1cccc(NC(=O)Nc2ccc(Cl)cc2)c1 was read as aSyn 5UTR act -92*.
For Cc1ccc2nc(-c3ccc(NC(=O)CCS(=O)(=O)c4ccccc4)cc3)sc2c1 the results were aSyn 5UTR act 62.
For Fc1cnc(N2CCc3ccccc32)nc1N1CCc2ccccc21 the results were aSyn 5UTR act -82*.
O=C(Nc1ccccc1C(F)(F)F)c1ccc2nccnc2c1 was read as aSyn 5UTR act -89*.
`CC1CCC/C(=N\NC(=S)Nc2ccccc2)C1` (stereo not drawn) gave aSyn 5UTR act -94*.
Cc1nn(-c2ccc(F)cc2)c2sc(C(=O)N3CCCCCC3)cc12 was read as aSyn 5UTR act -84*.
For COc1cccc(NC(=S)Nc2ccc(Br)cc2Cl)c1 the results were aSyn 5UTR act -93*.
O=C(NCc1ccccc1Cl)c1ccc2ccccc2n1 was read as aSyn 5UTR act -121*.
`O=C(Nc1nnc(CCc2ccccc2)s1)c1ccco1` gave aSyn 5UTR act -87*.
O=C(Nc1cnn(Cc2ccccc2)c1)c1nc2ncccn2n1 was read as aSyn 5UTR act -66*.
`CN(C)c1ccc(N/C=C/C(=O)c2ccccc2)cc1` gave aSyn 5UTR act -65*.
`Cc1nn(C)c(C(=O)NNC(=S)Nc2ccc(Cl)cc2)c1[N+](=O)[O-]` gave aSyn 5UTR act -71*.
Screening Nc1ccc2oc(-c3ccccc3Cl)cc(=O)c2c1O returned aSyn 5UTR act -63*.
CCn1c(NC(=S)Nc2ccccc2)nc2ccccc21 was read as aSyn 5UTR act -106*.
Screening CCCc1ccc2oc(C(=O)NCCCN3CCOCC3)c(C)c2c1 returned aSyn 5UTR act -96*.
`CCOc1ccc(N2C(=O)c3ccccc3C2O)cc1` (stereo not drawn) gave aSyn 5UTR act -96*.
For Cc1ccc(N/C(N)=N/c2nc(CSc3nnc(C)s3)cc(=O)[nH]2)c(C)c1 the results were aSyn 5UTR act 83.
Screening CCN1CCN(/C=N/c2nc3c(s2)CCCC3)CC1 returned aSyn 5UTR act 66.
For COc1ccc2nc(/N=C/c3c(C)[nH]n(-c4ccc(C)cc4)c3=O)sc2c1 the results were aSyn 5UTR act -73*.
Screening CCOc1ccc(NC(=O)c2cc(OC)nc3ccccc23)cc1 returned aSyn 5UTR act 83.
O=C(COc1ccc([N+](=O)[O-])cc1)NNC(=O)c1cccs1 was read as aSyn 5UTR act -78*.
Screening Cc1nc2ccc(CN(C)c3ccc(C(=O)N[C@@H](CCC(=O)O)C(=O)O)s3)cc2c(=O)[nH]1 returned aSyn 5UTR act 103.
`Nc1nc2ccc(C(=O)Nc3ccccc3)cc2s1` gave aSyn 5UTR act -129*.
`O=C(CSc1nc2ccsc2c(=O)n1NC(=O)c1ccccc1)Nc1nccs1` gave aSyn 5UTR act -82*.
Cc1ccc(OCC(=O)Nc2ccc3c(c2)nc(CCN2CCN(C)CC2)n3C)cc1 was read as aSyn 5UTR act 105.
Screening O=C(N/N=C/c1ccccc1Cl)c1cccc(F)c1 returned aSyn 5UTR act -138*.
Screening CCCC(=O)Nc1ccc2nc(SCC(=O)Nc3ccc(N4CCOCC4)c(Cl)c3)sc2c1 returned aSyn 5UTR act -150*.
CCCN1C(=O)/C(=C2\SC(N3CCCCC3)=NC2=O)c2ccccc21 was read as aSyn 5UTR act -159*.
For C(=C\c1nccc2c1[nH]c1ccccc12)/c1ccccc1 the results were aSyn 5UTR act -84*.
Screening Cc1c(C(=O)N2CCc3ccccc3C2)oc2ccccc12 returned aSyn 5UTR act -98*.
Screening COc1ccc(-c2nc(SC)n(S(=O)(=O)c3ccccc3)n2)cc1 returned aSyn 5UTR act -120*.
`CCCCN(C)C(=O)CCC(=O)Nc1ccc2nc(N3CCOCC3)cc(C)c2c1` gave aSyn 5UTR act -76*.
Screening O=C(Nc1ccccc1)OCc1ccccn1 returned aSyn 5UTR act -102*.
COc1cccc2[nH]c3c(N4CCCC(C)C4)ncnc3c12 (stereo not drawn) was read as aSyn 5UTR act -143*.
For FC(F)Oc1ccccc1/C=N/n1cnc2ccccc21 the results were aSyn 5UTR act -191*.
CCOc1ccc(N=C/C=C/c2ccccc2)c(O)c1 was read as aSyn 5UTR act -67*.
For Clc1cccc(Cl)c1/C=C/c1nc2ccccc2[nH]1 the results were aSyn 5UTR act -149*.
`COc1cc(/C=N/N2CCN(C3c4ccccc4-c4ccccc43)CC2)ccc1O` gave aSyn 5UTR act -63*.
`CC(=O)c1c(C)nc(Nc2nc3ccccc3s2)nc1C` gave aSyn 5UTR act -83*.
Screening COC(=O)c1cn[nH]c1NC(=S)Nc1ccc(C)cc1Cl returned aSyn 5UTR act -127*.
For CCC(=O)Nc1nc2ccc3nc(C)sc3c2s1 the results were aSyn 5UTR act -151*.

Screening data as filed in PubChem.
